Giardia killer: kills Giardia lamblia; Giardia lamblia trophozoite viability; activity change, % at 7.66 µM, hits read low; 0.15% of 340,000 active; AID 540267; in the data active = activity change below about -80%; inconclusive = between about -30% and that limit;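 note: parasites exposed to compound for two days anaerobically before the ATP read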
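ATP-content bioluminescence gauges trophozoite survival. Cells (100/well) receive compound and incubate anaerobically for 48 hrs at 37 deg C; detection reagent follows for 15-30 min at room temperature.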
IL1B secr inh: inhibitors of inflammasome signaling (IL-1 beta secretion). THP-1 LPS/ATP IL-1B secretion, AlphaLISA, 16 h; stronger effect = lower value. activity change, % at 57.5 µM. 4.7% of 360,000 active. AID 743279; in the data active = activity change below about -50%; inconclusive = mostly about -30% to -49%
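THP-1 cells pretreated 1 hr with compounds (up to 57.5 uM final), then stimulated with LPS (250 ng/mL final) plus ATP (1.25 mM final); secreted IL-1B measured by AlphaLISA after 16 hr, decreased signal indicating inhibition.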
Vif-A3G inh: inhibitors of Vif-APOBEC3G interaction. Potency, µM (series often up to 46.1 µM), actives largely listed as inhibitors. HeLa A3G-eYFP + Vif (tagged APOBEC3G with the HIV-1 protein that degrades it), YFP fluorescence, overnight. AID 602310. Q9HC16. 0.076% of 410,000 active; note: nearly all actives have a fitted effect of over 60% in size
Target sequence (Q9HC16 whole entry, looked up): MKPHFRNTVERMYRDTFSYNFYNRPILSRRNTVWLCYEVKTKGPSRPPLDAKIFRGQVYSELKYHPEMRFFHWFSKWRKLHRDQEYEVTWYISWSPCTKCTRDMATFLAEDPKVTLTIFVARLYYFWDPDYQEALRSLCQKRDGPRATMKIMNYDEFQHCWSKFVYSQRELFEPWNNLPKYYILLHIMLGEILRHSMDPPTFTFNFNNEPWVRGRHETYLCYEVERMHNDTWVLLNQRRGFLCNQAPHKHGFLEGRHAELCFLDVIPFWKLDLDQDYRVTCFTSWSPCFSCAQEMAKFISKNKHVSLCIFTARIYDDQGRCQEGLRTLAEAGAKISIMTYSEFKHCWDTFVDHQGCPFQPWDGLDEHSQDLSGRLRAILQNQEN
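Read-out is eYFP fluorescence (Ex 488/Em 500-530) from Vif-expressing HeLa A3G-eYFP cells; more signal means A3G escaped Vif-mediated degradation. Cells plated overnight, compound pinned in, incubated overnight at 37 deg C.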
MCF10A rerep: inducers of DNA re-replication in MCF 10A breast cells; MCF 10A DNA re-replication, Hoechst nuclear intensity, 48 h; Potency, µM (highest dose often 46.1 µM), most hits filed as activators; 2.9% of 350,000 active; AID 624296; note: nearly all actives have a fitted effect of over 50% in size
SW480 rereplic: inducers of DNA re-replication in SW480 colon cancer cells; AID 624297; Potency, µM (doses to about 46.1 µM), hits mostly activators; 1.8% of 340,000 active; SW480 DNA re-replication, Hoechst DNA content imaging, 48 h; note: nearly all actives have a fitted effect of over 55% in size
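Per well, 250 cells were exposed to pinned compound for 48 hr. Nuclear DNA was visualised with Hoechst (40 min, 37 C) and total object intensity recorded by fluorescence scanning.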
Vif-APOBEC3F blk: Vif-A3F binding inhibition; HeLa A3F-eYFP + Vif (tagged APOBEC3F with the HIV-1 protein that degrades it), YFP fluorescence increase; Potency, µM (top dose mostly 46.1 µM); 0.2% of 390,000 active; AID 602313; note: nearly all actives have a fitted effect of over 65% in size
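Fluorescence increase (Ex 488/Em 500-530) after overnight compound treatment at 37 deg C flags inhibition of Vif-driven A3F-eYFP loss in stable HeLa A3F-eYFP/Vif cells seeded overnight beforehand.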
Numbers stand for hits; i = inactive; ? = inconclusive; nt = no result given. Compounds with a hit are over-represented: about 6.9% of the library has one in this group of screens. Unless noted, calls come from the whole dose curve; as a rule, active = well fitted curve in the direction sought with a large enough effect; inconclusive = small, poorly fitted or top-dose-only effect, or another doubt; inactive = no such curve, though single readings can be large; an effect the other way counts as inactive or inconclusive.

SMILES | Giardia killer | IL1B secr inh | Vif-A3G inh | MCF10A rerep | SW480 rereplic | Vif-APOBEC3F blk
CCCCCNC(=O)CSC1=N/C(=C\c2ccc(Cl)c(Cl)c2)C(=O)N1CC | i | i | i | i | i | i
COc1cccc(Nc2cc(C)c3ccccc3n2)c1 | i | -55 | i | i | i | i
O=C(NCc1cccc(C(F)(F)F)c1)c1[nH]c(C(F)(F)F)nc1-c1ccccc1 | nt | i | i | nt | nt | nt
CN1CCN(c2ncnc3sc(-c4ccccc4)cc23)CC1 | i | -60 | i | ? | i | i
O=C(NCc1ccc(Cl)cc1)c1cnc2sc(N3CCOCC3)nn2c1=O | nt | nt | i | nt | nt | i
COc1ccc(Nc2nc(N3CCOCC3)nc(N3CCOCC3)n2)cc1Cl | i | -58 | i | i | i | i
CC(=O)N1CCc2c(sc(NC(=O)C3CC3)c2-c2nc3ccccc3s2)C1 | i | -84.5 | ? | 23.1µM | ? | ?
COc1ccc(C(C)=O)cc1Cn1c(C)c(C(=O)NCc2cccc(Cl)c2)sc1=O | nt | i | i | nt | nt | nt
Nc1nc(N)c2c(OCc3ccc(C(F)(F)F)cc3)cccc2n1 | nt | nt | i | nt | nt | nt
Cc1cc(C)c2cc3c(N)c(C(=O)Nc4c(C)[nH]c(=O)[nH]c4=O)sc3nc2c1 | i | i | ? | i | i | 22µM
CCCCCCCCCCCC(=O)OCC(O)C1OCC(O)C1O (centres undefined) | nt | nt | nt | i | i | nt
O=C(N/N=C/c1ccc([N+](=O)[O-])o1)c1cn2ccc3ccccc3c2n1 | -95 | i | ? | ? | 21µM | ?
Nc1cnccn1 | nt | nt | i | nt | nt | nt
O=C(CSc1ccc2nc(-c3ccccc3)cn2n1)Nc1ccccc1 | nt | nt | i | nt | nt | i
CSCCC(NS(=O)(=O)c1ccc2c(c1)oc(=O)n2C)C(=O)N1CCN(c2cccc(Cl)c2)CC1 (centres undefined) | nt | nt | i | nt | nt | i
COc1ccc(/C(C)=N/NC2=NCCN2)cc1Cl | i | -74 | i | i | i | i
Cc1cccc(Cn2c(CNS(=O)(=O)c3ccc4c(c3)CCCC4)nc3cccnc32)c1 | nt | nt | i | nt | nt | i
O=S(=O)(c1ccccc1)c1nnn2c1nc(NCc1ccccc1)c1sccc12 | nt | nt | i | nt | nt | i
O=C(CNC(=O)c1ccc2c(c1)OCO2)N/N=C/c1cc(Br)ccc1O | i | i | i | i | 4.1µM | i
O=c1cc(-c2ccccc2)oc2ccccc12 | i | i | i | ? | i | i
Cc1cc2cc(C(c3nnnn3C(C)(C)C)N(Cc3ccco3)CC3CCCO3)c(=O)[nH]c2cc1C (centres undefined) | i | i | i | i | i | i
Cc1ccc(C)c(Nc2cc(C)nc3ccccc23)c1 | i | -70 | i | i | ? | i
Cc1cc(C)c(C#N)c(SCc2nc3ccccc3[nH]2)n1 | i | i | i | 12.6µM | 18.4µM | i
Cc1ccc(C)c(CN2CCC(CNC(=O)Nc3ccc(Br)cc3F)CC2)c1 | i | -82.6 | i | ? | ? | i
Cc1oc(-c2cccc(Cl)c2)nc1CSc1nc2ncccc2[nH]1 | nt | nt | i | nt | nt | i
CCOCc1c(C(=O)NC2=Nc3ccccc3NC(CC)=C2C(=O)OCC)oc2ccccc12 | i | i | i | 10.3µM | 20.6µM | i
CSc1nc(Nc2ccc(C)cc2)c(C#N)c(-c2ccccc2)n1 | nt | nt | i | nt | nt | i
CCOc1ccc(Nc2cc(C)nc3ccc(C)cc23)cc1 | i | -88 | i | i | i | ?
CN(Cc1ccccc1)C(=O)c1ccc2c(c1)N(Cc1ccc(Cl)cc1)C(=O)c1ccccc1S2=O (centres undefined) | nt | nt | i | nt | nt | i
